According to the supplement of paper PMC11417369:
± gives the standard deviation of the averaged measurements. Whole data set: some 25,000 sequences, median “ln(normalized median fluorescence intensity)” near 10, cut for the highest 2% near 12. The entries come from a sample that favours the highest values as a whole.

What follows are sequences tested on PfAP2-G AP2 domain (GST-tagged) (assay: gcPBM binding intensity (ln(normalized median fluorescence intensity)); higher = stronger DNA binding).
Summary of the method: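 The highest Masliner-normalised natural-log median intensity across replicate spots of either probe orientation is reported as binding intensity. GST-tagged P. falciparum DNA-binding domains expressed in E. coli were applied for 1 h to an Agilent 4 × 180k array of primer-extended double-stranded 36-bp intergenic genomic probes plus negative controls, and bound protein was detected with Alexa488 anti-GST antibody and scanned at 488 nm.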

Sequence	gcPBM binding intensity (ln)
TCTTATTATAAAAGGAGTACATCAATTAGATGTTCC [XGTACX_site8465]	11.6 ± 1
TTATAGTAATAATAATGTACATTTATACACATATAT [XGTACX_site1965]	10.9 ± 0.47
GATATAAGGGTATGAAGTACATAAATATTTTATGCT [XGTACX_site1886]	11.3 ± 0.88
TCAATATAAATTAGTTGTACAGTTTTTTTTAATTAT [XGTACX_site6358]	11.5 ± 0.92
AAAAAAAAAATGTGCACACGCGTACACCCAAAAAAA [CACACA_site5149]	11.7 ± 0.99
TATAACATTATTTTGTGTACACATTCGGTTATATTA [XGTACX_site6310]	12 ± 1.1
TTACACATATTATATATATATAAAAAAAAAAAATAT [CACACA_negctrl_site1684]	9.82 ± 0.29
TATACATTTATGTACACACACATATCTGTATATTTA [CACACA_site5617]	11.5 ± 0.97
ATATATATACTGTGTACACACATATGTATTTATATA [CACACA_site4600]	11.6 ± 0.78
TTAGTAGTATTATGTAGTACATAATTATCATATCAT [XGTACX_site817]	11.6 ± 1.1
TTATACATAAATTTTGTACACACAAAAAAAAAAAAG [CACACA_site8374]	11.2 ± 0.87
TAAATTAATAAAAAGTGTACATAATATACATATATA [XGTACX_site8604]	11.3 ± 0.66
AAACCAAAAATAACACGTACAAAAATAAAAAGTATA [XGTACX_site4261]	11.2 ± 0.74
TTTATTAAAACAAAATGTACACACATATAATTTAAT [XGTACX_site1637]	11.2 ± 0.68
ATAAAATATAAAAATTGTACGATAATAATAGTAGGA [XGTACX_site8951]	10.8 ± 0.36
GTTACATACCTATACACACACATATATAAATAAATA [CACACA_site6549]	10.2 ± 0.18
CAATAAAAATTAAAATGTACAAATAAATATAAATAT [XGTACX_site7265]	10.8 ± 0.29
ATATGTATTAAGTGTACACATATAATGGGTTTGTTA [CACACA_site5682]	11.7 ± 0.95
ATCATGAAATATATTTGTACACATAATAATATAATA [XGTACX_site8798]	11.4 ± 0.89

Sequence	gcPBM binding intensity (ln)
ATATTTATATTTATGTGTACATATGAAATAATTATT [XGTACX_site7765]	11.5 ± 0.72
TTAAAAATGATTGAATGTACAGATTAATATAATTTT [XGTACX_site7394]	10.7 ± 0.28
AAACCGAATTTACATGAATGTAAATTATGTTGTTTT [CACACA_negctrl_site1834]	9.53 ± 0.13
GCCATAAAGATATATACACACATAAAAAAAAGTTAT [CACACA_site6674]	10.1 ± 0.16
ATATATATATATATATGTACACATATATTTCTTTTC [XGTACX_site3443]	11.4 ± 0.91
TATTTTATATAAAGGTGTACTTATACAAAAATATAT [XGTACX_site7435]	11.5 ± 0.88
TCATCATGTATGTACACACATACATATATTATGTAC [CACACA_site1386]	11.7 ± 0.8
ACATATAAATTGTGTACACATATATATATATTTTTT [CACACA_site5946]	11.8 ± 1
AAATTAAAATATAATACACACATAAAAAAAAAAAAA [CACACA_site4183]	9.82 ± 0.38
TACACAAACAGACACACACACACACGCGCACAAAAA [CACACA_site7192]	10.6 ± 0.38
TTGCTGTATTTATTTTGTACACATTTGGCATTATAT [XGTACX_site3408]	11.2 ± 0.73
ATATATACATATGGGTGTACATATGCACATATATAT [XGTACX_site8437]	11.3 ± 0.71
AACCATAAAAAGTGTACACATATAAAAAATATGGAA [CACACA_site4199]	11.7 ± 1.1
GACCATATGAATAATGCACACGTTTTAAAATATTAA [CACACA_site5312]	10.23 ± 0.028
AAGAAATAAAAAGAATGTACACAATATGTATTATAA [XGTACX_site4733]	11.5 ± 0.69
AATACTAAAAAGTGTACACATACATAAAAAATTGCA [CACACA_site5620]	11.6 ± 0.87
ATATGATCATTTTATCATTTTGCTTTTTCTTTTTTT [CACACA_negctrl_site1325]	9.4 ± 0.42
AATTTACATATATATTGTACATTTATGTATATATAT [XGTACX_site4186]	10.7 ± 0.52
AACTTTTAGAAGAACACACACATATAGATTATGACC [CACACA_site6256]	10.2 ± 0.014

Sequence	gcPBM binding intensity (ln)
CATATTAGGACAAAGTGTACATATATATATATATAT [XGTACX_site1172]	11.4 ± 0.86
ATTATGTTAAAAAGGCGTACATGTTATAAGGTCCTA [XGTACX_site344]	11.7 ± 1.2
TATATATATATTATATGTACACATTTGTGAATTATT [XGTACX_site5848]	11.5 ± 0.85
GTAATTTTAAAGAAAAGTACACATTTATTAATTATT [XGTACX_site4468]	11.5 ± 1.2
ATAAATATTTACAAAAGTACACATAACTTTAGATAT [XGTACX_site1685]	11.4 ± 0.9
TAATTTATAAATATAATATTTATGTATATGATGTTT [CACACA_negctrl_site464]	9.795 ± 0.078
TTAAAATTAAAATACGTACACACCTTATCTTTTTGG [CACACA_site7982]	11.6 ± 0.81
GGCATAAATATATGCACACACAAAAAAAAAAAAAAA [CACACA_site59]	10 ± 0.65
TTTTTTTTGCGTACAGTGCAAATTTATTTACTATTC	11.7 ± 1.1
ATGAATATATATATTTGTACATATGTATATATATAT [XGTACX_site7527]	10.9 ± 0.54
AGTTTTATATTTCTGAGTACTTATGAATCTAGCTCG [XGTACX_site4330]	11.2 ± 0.72
TTTTGTTGAAAAGTAAGATATTCCAACATGTTTTTA [CACACA_negctrl_site391]	9.88 ± 0.014
ATAAAATAATCTTATGCACACCAAAAATTTATATAA [CACACA_site8332]	10.2 ± 0.12
TAAGAAATAAATAGTACACACATAGACACCCACCGA [CACACA_site1516]	11.5 ± 0.93
TATATATATATATATAGTACATATTAATTAATTTAT [XGTACX_site8198]	10.8 ± 0.63
AAATTATTTCCGTGTACACATAAATATATATTTTAT [CACACA_site5121]	11.8 ± 0.83
AATATATAAACACGTACACACACATATATGTATATA [CACACA_site9168]	11.6 ± 1
ATATATATATATATATGTACATATATTTTTATTTAT [XGTACX_site3508]	11.2 ± 0.76
ACAAAAAAAAAAAAAATACACACACATAAAAAAAAA [TGCATGCA_negctrl_site333]	10.1 ± 0.13
